This is an account of results in PubChem BioAssay (Tox21).

Assay [1] is described as follows: qHTS RealTime-Glo MT Cell Viability Assay in HEK293 cells - 16 hour (AID 1224872). Also: nearly all actives have a fitted effect of over 50% in size. Also: potency is read from the fitted curve at half-maximal effect. As to activity change, negative = cytotoxicity: top concentration of the series differs between compounds. The method, boiled down:
(§1)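 Nonlytic real-time viability readout: viable cells convert prosubstrate to NanoLuc substrate, giving luminescence proportional to live cell number. HEK293, 600 cells/well, compound added after 5 h, continuous culture at 37 C.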
For orientation: Quantitative high-throughput screening tests each substance at several concentrations.

The nature of assay [2]: qHTS RealTime-Glo MT Cell Viability Assay in HepG2 cells - 8 hour (AID 1224873). Also: nearly all actives have a fitted effect of over 55% in size. Also: potency is read from the fitted curve at half-maximal effect. In short, it runs like this:
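Real-time viability: cells seeded at 600 per well together with NanoLuc and cell-permeant prosubstrate, compounds added after 5 h incubation. Luminescence tracked at 0, 8, 16, 24, 32 and 40 h of exposure.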

Assay [3] in a line: qHTS RealTime-Glo MT Cell Viability Assay in HEK293 cells - 40 hour (AID 1224874). Also: nearly all actives have a fitted effect of over 50% in size. Also: potency is read from the fitted curve at half-maximal effect. As to conditions: RealTime-Glo luminescence; max response: stronger effect = lower value. The method, boiled down:
(§2)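 Luminescence, which tracks viable cell number through reduction of the prosubstrate to a NanoLuc substrate, was read over continuous 37 C culture. Cells (600/well) were premixed with reagent and rested 5 h before 23 nL of compound in DMSO was pinned.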

The nature of assay [4]: A CellTox Green Cytotoxicity Assay to monitor cytotoxicity in HEK293 cells - 24 hour (AID 1224875). Also: nearly all actives have a fitted effect of over 45% in size. Also: potency is read from the fitted curve at half-maximal effect. As to activity change: series mostly up to about 77 µM. The method, boiled down: (§3)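 Fluorescence from a DNA-binding dye excluded by viable cells was measured repeatedly in the same HEK293 wells (600 cells/well) during continuous compound exposure at 37 C. Each assay gives one read point: 0, 8, 16, 24, 32 or 40 h.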
Assay [5] is described as follows: A CellTox Green Cytotoxicity Assay to monitor cytotoxicity in HepG2 cells - 16 hour (AID 1224876). Also: nearly all actives have a fitted effect of over 45% in size. Also: potency is read from the fitted curve at half-maximal effect. In short, it runs like this: (§4)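 Real-time cytotoxicity: fluorescence of a cell-impermeant cyanine dye binding DNA of dead HepG2 cells, measured repeatedly (0–40 h) during compound exposure at 37 C. Cells seeded 600/well with reagent, dosed after 5 h.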
The nature of assay [6]: qHTS RealTime-Glo MT Cell Viability Assay in HepG2 cells - 32 hour (AID 1224877). Also: nearly all actives have a fitted effect of over 55% in size. Also: potency is read from the fitted curve at half-maximal effect. In short, it runs like this: (§5)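 Luminescence read-out: viable HepG2 cells reduce a prosubstrate to a NanoLuc substrate, giving a signal proportional to live cell number. Reads taken at 0, 8, 16, 24, 32 and 40 h of compound exposure at 37 C.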
Assay [7] can be described thus: A CellTox Green Cytotoxicity Assay to monitor cytotoxicity in HepG2 cells - 24 hour (AID 1224878). Also: nearly all actives have a fitted effect of over 45% in size. Also: potency is read from the fitted curve at half-maximal effect. In short, it runs like this:
as §4

A short description of assay [8]: A CellTox Green Cytotoxicity Assay to monitor cytotoxicity in HepG2 cells - 40 hour (AID 1224879). Also: nearly all actives have a fitted effect of over 40% in size. Also: potency is read from the fitted curve at half-maximal effect. In short, it runs like this: as §4
Assay [9] is described as follows: qHTS RealTime-Glo MT Cell Viability Assay in HEK293 cells - 0 hour (AID 1224880). Also: top concentration of the series differs between compounds; nearly all actives have a fitted effect of over 45% in size. In short, it runs like this: as §2
Assay [10] is described as follows: A CellTox Green Cytotoxicity Assay to monitor cytotoxicity in HEK293 cells - 32 hour (AID 1224881). Also: nearly all actives have a fitted effect of over 40% in size. Also: potency is read from the fitted curve at half-maximal effect. The method, boiled down: as §3
A short description of assay [11]: A CellTox Green Cytotoxicity Assay to monitor cytotoxicity in HepG2 cells - 0 hour (AID 1224882). Also: nearly all actives have a fitted effect of over 35% in size. In short, it runs like this:
as §4

Assay [12] is described as follows: A CellTox Green Cytotoxicity Assay to monitor cytotoxicity in HepG2 cells - 32 hour (AID 1224883). Also: nearly all actives have a fitted effect of over 50% in size. Also: potency is read from the fitted curve at half-maximal effect. In short, it runs like this:
as §4

A short description of assay [13]: A CellTox Green Cytotoxicity Assay to monitor cytotoxicity in HEK293 cells - 8 hour (AID 1224884). Also: nearly all actives have a fitted effect of over 35% in size. In short, it runs like this: as §3
Assay [14] is described as follows: qHTS RealTime-Glo MT Cell Viability Assay in HepG2 cells - 16 hour (AID 1224885). Also: nearly all actives have a fitted effect of over 50% in size. Also: potency is read from the fitted curve at half-maximal effect. In short, it runs like this: as §5
A short description of assay [15]: qHTS RealTime-Glo MT Cell Viability Assay in HEK293 cells - 24 hour (AID 1224886). Also: nearly all actives have a fitted effect of over 50% in size. Also: potency is read from the fitted curve at half-maximal effect. As to activity change, negative = cytotoxicity: top concentration of the series differs between compounds. The method, boiled down: as §1
Assay [16] is described as follows: qHTS RealTime-Glo MT Cell Viability Assay in HEK293 cells - 8 hour (AID 1224887). Also: nearly all actives have a fitted effect of over 50% in size. Also: potency is read from the fitted curve at half-maximal effect. As to activity change, negative = cytotoxicity: top concentration of the series differs between compounds. In short, it runs like this: as §2
Assay [17] can be described thus: A CellTox Green Cytotoxicity Assay to monitor cytotoxicity in HEK293 cells - 16 hour (AID 1224888). Also: nearly all actives have a fitted effect of over 35% in size. The method, boiled down: as §3
Assay [18] can be described thus: qHTS assay to identify small molecule antagonists of the estrogen receptor alpha (ER-alpha) signaling pathway using the BG1 cell line in the presence of 0.1 nM 17-beta-estradiol - cell viability counter screen (AID 1259241). Also: nearly all actives have a fitted effect of over 40% in size. In short, it runs like this:
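Live-cell protease activity (CellTiter-Fluor fluorescence, 30 min) was read in the same wells after VM7Luc4E2 cells had been exposed to compounds with 0.1 nM 17beta-estradiol for 22 hr at 37C.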

Assay [19] is described as follows: qHTS RealTime-Glo MT Cell Viability Assay in HepG2 cells - 0 hour (AID 1224889). Also: nearly all actives have a fitted effect of over 50% in size. In short, it runs like this: as §5
Assay [20] is described as follows: A CellTox Green Cytotoxicity Assay to monitor cytotoxicity in HepG2 cells - 8 hour (AID 1224890). Also: nearly all actives have a fitted effect of over 45% in size. The method, boiled down:
as §4

Unmarked numbers belong to inactive results. Inconclusive results are not listed. Activity calls are given as the source filed them. Calls follow the shape of the dose curve; as a rule, active = well fitted curve in the direction sought with a large enough effect in the repeat runs; inconclusive = weak or mixed curves; inactive = no such curve, though single readings can be large; an effect the other way counts as inactive or inconclusive.
% is scaled to controls: 0 for no effect and ±100 for the full control effect.

Take `C=C(C)C(=O)OCCC[Si](Cl)(Cl)Cl`: the Potency entry in assay [1], in assay [2], in assay [4], in assay [5], in assay [6] and in assay [7] was “inactive” throughout. The Potency entry in assay [8], in [9], in assay [10], in assay [11], in assay [12] and in [13] was “inactive” in each case. Also, the Potency entry in assay [14], in [15], in assay [16], in assay [17] and in assay [18] was “inactive” throughout. Further, the max response in [3] is -5.22%.

`CCCCCCCCCCCCCCCCCO`: the activity change, negative = cytotoxicity in [1] is -0.33% [at 15.8 µM]; in assay [9] it was -0.227% [at 15.8 µM]; in [15] it was 0.271% [at 15.8 µM]; in [16], 2.17% [at 15.8 µM]; in assay [19], -0.0873% [at 15.8 µM]. Also, the viability change, negative = cytotoxic in assay [2] is 4.95% [at 15.8 µM]. Moreover, the max response in assay [3] is 0.671%. The activity change was -19.9% [at 15.8 µM, stronger effect = higher value] in [4] and -22.1% [at 15.8 µM, stronger effect = higher value] in [17]. The cytotoxicity increase was 1.01% [at 15.8 µM] in [5]; 4.05% [at 15.8 µM] in assay [8]; -22.2% [at 15.8 µM] in assay [10]; 6.48% [at 15.8 µM] in assay [12]; -22.7% [at 15.8 µM] in [13]. Besides, the activity change, negative = cytotoxic in [6] is -2.69% [at 15.8 µM]; in assay [14], 1.76% [at 15.8 µM]. For the same compound, the figures for the cytotoxicity in assay [7] and in [11] were 1.75% [at 15.8 µM] and -1.06% [at 15.8 µM], respectively.

Turning to `O=C=NCc1cccc(CN=C=O)c1`, the activity change, negative = cytotoxicity in assay [1] is 2.12% [at 15.8 µM]; in assay [9], 5.7% [at 15.8 µM]; in assay [15], 4.88% [at 15.8 µM]; in [16], 1.79% [at 15.8 µM]; in assay [19], 2.48% [at 15.8 µM]; in assay [18] it was -0.0453% [at 19 µM]. In assay [2], the viability change, negative = cytotoxic is 3.05% [at 15.8 µM]. Moreover, the max response in assay [3] was 3.93%. The activity change in [4] was -11.7% [at 15.8 µM, stronger effect = higher value]. Further, the cytotoxicity increase in assay [5] was 2.28% [at 15.8 µM]; in [8], -0.536% [at 15.8 µM]; in assay [10], -11.9% [at 15.8 µM]; in assay [12], -2.41% [at 15.8 µM]; in assay [13] it was -1.28% [at 15.8 µM]; in assay [20], -0.221% [at 15.8 µM]. Further, the figures for the activity change, negative = cytotoxic in [6] and in assay [14] were 0.5% [at 15.8 µM] and 0.437% [at 15.8 µM], respectively. Also, the cytotoxicity in assay [7] was 0.14% [at 15.8 µM]; in [11] it was 0.25% [at 15.8 µM].

For `Cc1cccc(Br)c1`, the Potency entry in assay [1], in assay [2], in [4], in [5], in [6] and in assay [7] was “inactive” throughout. In addition, the Potency entry in assay [8], in assay [9], in assay [10], in assay [11], in assay [12] and in [13] was “inactive” throughout. For the same compound, the Potency result in assay [14], in assay [15], in assay [16], in assay [17] and in assay [18] was “inactive” throughout. In addition, the max response in assay [3] is 0.0661%.

Consider `CCCCCCCCCCCCCCCC`, for which the Potency entry in [1], in [2], in assay [4], in assay [5], in assay [6] and in assay [7] was “inactive” each time. Moreover, the Potency result in [8], in assay [9], in assay [10], in [11], in assay [12] and in assay [13] was “inactive” in each case. For the same compound, the Potency entry in assay [14], in assay [15], in assay [16], in assay [17], in assay [19] and in assay [20] was “inactive” throughout. Moreover, the max response in [3] is 15.7%.

With `C#CC(O)CCC` (stereo unspecified), the Potency result in assay [1], in assay [2], in assay [4], in assay [5], in [6] and in assay [7] was “inactive” throughout. Besides, the Potency result in assay [8], in assay [9], in assay [10], in assay [11], in [12] and in assay [13] was “inactive” throughout. Further, the Potency entry in assay [14], in [15], in assay [16], in [19], in assay [20] and in assay [18] was “inactive” each time. Also, in assay [3], the max response is 0.0439%.

On to `Cc1ccc(O)cn1`, for which the Potency result in assay [1], in assay [2], in assay [4], in [5], in [6] and in assay [7] was “inactive” each time. Moreover, the Potency entry in [8], in assay [9], in assay [10], in assay [11], in assay [12] and in assay [13] was “inactive” in each case. Also, the Potency entry in assay [14], in [15], in assay [16], in assay [17], in assay [20] and in [18] was “inactive” throughout. For the same compound, in assay [3], the max response is -9.02%.

For the compound `CCCC(O)C(O)CO` (stereo unspecified), the Potency result in [1], in [2], in assay [4], in assay [5], in assay [6] and in assay [7] was “inactive” each time. The Potency result in [8], in [9], in [10], in [11], in assay [12] and in [13] was “inactive” in each case. For the same compound, the Potency result in assay [14], in assay [15], in assay [16], in assay [17], in [19] and in assay [20] was “inactive” each time. Besides, the Potency entry in [18] was “inactive”. Also, the max response in assay [3] is 4.32%.

Regarding `CC(C)=CC1CC(C)CCO1` (stereo unspecified), the Potency entry in assay [1], in assay [2], in [4], in [5], in assay [6] and in [7] was “inactive” in each case. Besides, the Potency result in assay [8], in assay [9], in [10], in assay [11], in assay [12] and in assay [13] was “inactive” in each case. For the same compound, the Potency result in assay [14], in assay [15], in assay [16], in [17], in assay [19] and in assay [20] was “inactive” in each case. In addition, the max response in assay [3] was 2.02%.

For the compound `CCOC(/C=C(\C)CCC=C(C)C)OCC`, the Potency result in assay [1], in [2], in [4], in assay [5], in assay [6] and in [7] was “inactive” each time. Besides, the Potency entry in assay [8], in assay [9], in assay [10], in assay [11], in assay [12] and in assay [13] was “inactive” throughout. Also, the Potency entry in assay [14], in assay [15], in assay [16], in assay [17], in [19] and in [20] was “inactive” in each case. Besides, the Potency entry in [18] is “inactive”. For the same compound, in assay [3], the max response is 9.38%.

Take `CCOC(=O)CC(C)O` (stereo unspecified): the Potency entry in [1], in [2], in assay [4], in assay [5], in assay [6] and in assay [7] was “inactive” throughout. In addition, the Potency result in [8], in assay [9], in assay [10], in assay [11], in assay [12] and in assay [13] was “inactive” throughout. Moreover, the Potency result in assay [14], in [15], in assay [16], in assay [17] and in [18] was “inactive” in each case. The max response in assay [3] was 5.55%.

Take `N#CSCSc1nc2ccccc2s1`: the Potency is 15.5 µM (active) in assay [1]; 49 µM (active) in assay [2]; 19.5 µM (active) in assay [3]; 11 µM (active) in assay [4]; 54.9 µM (active) in assay [5]; 30.9 µM (active) in assay [6]. Moreover, the Potency is 43.6 µM (active) in [7]; 21.9 µM (active) in assay [8]; 12.3 µM (active) in assay [10]; 24.5 µM (active) in assay [12]; 43.6 µM (active) in [14]; 15.5 µM (active) in assay [15]. For the same compound, the Potency in assay [16] is 21.9 µM (active). In addition, the Potency entry in assay [9], in assay [11], in assay [13], in [17], in [19] and in [18] was “inactive” throughout.
